Active and inactive are the calls of the source.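 How the source made its calls, unless noted: active means inhibition at or above 50% at 10 µM; inactive means inhibition below 50%.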

This is an account of results in PubChem BioAssay.

Assay [1] in a line: inhibitors of TNFa-induced NFkB p65 translocation, primary screen, imaging, HUVEC, MLSMR starter and 10KST1 sets (AID 438;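 active means inhibition above 20% together with a positive visual image hit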;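 further: compound added about 3h40 before a 20 min TNFalpha stimulation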;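 on inhibition: signal is the nuclear over cytoplasmic p65 intensity ratio per well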). The settings on record: HUVEC TNFa-induced p65 nuclear translocation; cell count: measured here: nuclei count (cytotoxicity indicator), at 2.08 µM; inhibition: at 2 µM, stronger effect = higher value, 0% TNFa-plus-vehicle, 100% no-TNFa wells.
Assay [2] can be described thus: reduction of polyQ htt aggregates in cells – imaging, exon1htt(103Q)mCFP cells, high-content imaging, primary screen (AID 483;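 active means visual image review flags a hit and inhibition of aggregation exceeds 20%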;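 further: compound exposure lasted 3 days before fixation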;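 on nuclei count: percent of the per-plate median nuclei count of sample wells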). To be noted: exon1htt(103Q)mCFP cell line, aggregate imaging, at 2 µM; inhibition of aggregation: stronger effect = higher value; nuclei count: measured here: cell count, toxicity.
The nature of assay [3]: endothelial E-selectin expression blockers – imaging, HUVEC, immunofluorescence, MLSMR starter and 10KST1 sets, primary screen (AID 487;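 active means visually confirmed hit in the image check and inhibition above 20%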;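 on inhibition: signal is fraction of cell area covered by stained E-selectin grains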;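 on nuclei count: 100% = median nuclei count of all wells on the same plate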). The settings on record: HUVEC TNFalpha-induced E-selectin immunofluorescence imaging, at 2 µM; inhibition: stronger effect = higher value; nuclei count: measured here: cell number, toxicity.
In assay [4] the target is Voltage-gated potassium channel subunit beta-2 (Rattus norvegicus) (UniProt P62483). In words: inhibitors of rat Kvbeta2 reductase activity – biochemical, NADPH fluorescence, primary screen (AID 622;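 active means fluorescence slope higher than the sample average by over 3 SD, cut at about -0.22 in these data, passing the limit was not always enough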;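 further: slope of raw intensity against log time taken from 70 to 1610 s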). To be noted: recombinant KvBeta, 4-cyanobenzaldehyde reduction, at 10 µM, stronger effect = higher value.
Voltage-gated potassium channel subunit beta-2 (Rattus norvegicus), sequence (P62483 whole entry, looked up): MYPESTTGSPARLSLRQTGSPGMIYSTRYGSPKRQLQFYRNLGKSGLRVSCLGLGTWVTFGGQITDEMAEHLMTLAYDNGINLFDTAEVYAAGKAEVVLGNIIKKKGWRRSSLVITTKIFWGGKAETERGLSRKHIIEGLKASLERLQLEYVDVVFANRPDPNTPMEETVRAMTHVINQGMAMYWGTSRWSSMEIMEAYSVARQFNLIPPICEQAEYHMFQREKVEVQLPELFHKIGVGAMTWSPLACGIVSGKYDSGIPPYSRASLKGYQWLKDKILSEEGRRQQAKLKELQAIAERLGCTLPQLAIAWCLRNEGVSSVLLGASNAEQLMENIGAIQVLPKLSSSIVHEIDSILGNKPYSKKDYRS
Assay [5] has the same target. Kind of assay: enhancers of rat Kvbeta2 NADPH turnover – biochemical, NADPH fluorescence, primary screen (AID 623;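 active means NADPH fluorescence slope more negative than the mean of all samples by about 3 SD, 99.7% confidence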;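 further: fluorescence intensity change per second fitted from 20 to 320 s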). To be noted: Recombinant KvBeta, NADPH fluorescence decrease slope, 10 min; at 10 µM; stronger effect = lower value.
The target of assay [6] is Alpha-2C adrenergic receptor (Homo sapiens) (UniProt P18825). In words: compounds altering alpha2C-coupled GIRK flux – cell-based, HEK293 alpha2C/GIRK1/2, thallium flux, primary screen (AID 624;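 active means fluorescence slope after compound addition differing from the mean of all screened samples at 99.7% confidence, in either direction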;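 further: slope of fluorescence ratio to pre-addition baseline per second over 15 to 24 s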). The settings on record: thallium flux BTC fluorescence, at 10 µM, actives lie on both sides.
Alpha-2C adrenergic receptor (Homo sapiens), sequence (P18825 whole entry, looked up): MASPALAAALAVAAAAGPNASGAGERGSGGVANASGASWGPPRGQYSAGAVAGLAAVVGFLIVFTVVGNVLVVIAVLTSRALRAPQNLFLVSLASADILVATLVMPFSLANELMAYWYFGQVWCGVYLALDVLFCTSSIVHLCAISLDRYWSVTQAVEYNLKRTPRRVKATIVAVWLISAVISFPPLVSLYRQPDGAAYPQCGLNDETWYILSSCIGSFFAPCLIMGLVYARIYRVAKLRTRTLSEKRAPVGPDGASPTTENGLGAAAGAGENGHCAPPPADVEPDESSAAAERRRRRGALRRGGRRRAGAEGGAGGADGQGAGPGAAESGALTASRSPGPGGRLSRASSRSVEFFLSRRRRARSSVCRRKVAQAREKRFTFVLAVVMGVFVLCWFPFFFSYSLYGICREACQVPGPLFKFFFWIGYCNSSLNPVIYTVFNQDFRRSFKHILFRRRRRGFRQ
A short description of assay [7]: blockers of RIG-like receptor reporter activation – cell-based, Sendai virus stimulus, luciferase, 10K MLSCN set, TLR/RLR signaling modifier project, primary screen (AID 602276).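 Further: firefly luciferase from ISG56 promoter only with Renilla not read in this screen; 0% = Sendai virus plus DMSO and 100% = medium plus DMSO without virus.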 To be noted: HEK293 RL24 IRF3 luciferase reporter, at 10 µM, stronger effect = higher value. A general note: Reporter assays use an easily measured gene product as a stand-in for the process of interest.

A short description of assay [8]: TLR3 IRF3 reporter activation blockers – cell-based, poly I:C stimulus, luciferase, 10K MLSCN set, primary screen (AID 602277;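 active means inhibition of the reporter signal at or above 50%; inactive means inhibition below 50%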). The settings on record: HEK293-TLR3 RL24 IRF3 luciferase reporter, at 10 µM, stronger effect = higher value.

The term inhibition denotes the relative decrease from the control value, in per cent. In the case of `COc1ccc(CCNC(=O)c2cc(C(C)C)on2)cc1OC`, the cell count in assay [1] was 825. For the same compound, the inhibition is 9.2% (inactive) in assay [1], 2.8% (inactive) in assay [3], 2.63% (inactive) in assay [7] and 18.2% (inactive) in assay [8]. For the same compound, the inhibition of aggregation in assay [2] is -27% (inactive). The nuclei count in assay [2] is 102%; in assay [3] it was 110%. In addition, in assay [4], the fluorescence slope was -0.567 (inactive). In assay [5], the NADPH fluorescence slope was -1.2e-05 (inactive). Besides, in assay [6], the slope was 0.00632 (inactive).
As for `CC1(C)NC(=O)N(CC(O)COc2ccc(-c3ccccc3)cc2)C1=O` (centres undefined), the cell count in assay [1] came out at 260. Moreover, the inhibition in assay [1] is -0.5% (inactive); in assay [3], -18.2% (inactive); in assay [7] it was -15.6% (inactive); in assay [8] it was 1.46% (inactive). Further, the inhibition of aggregation in assay [2] is 4.5% (inactive). The nuclei count in assay [2] was determined as 89.9%; in assay [3], 125%. For the same compound, the fluorescence slope in assay [4] is -0.425 (inactive). Further, in assay [5], the NADPH fluorescence slope is -6.5e-05 (inactive). In addition, in assay [6], the slope is 0.00308 (inactive).
For the compound `CC(C)(C)c1cc(NS(=O)(=O)c2ccc3c(c2)OCCO3)on1`, the cell count in assay [1] amounted to 574. Also, the inhibition is -2.4% (inactive) in assay [1], -81.6% (inactive) in assay [3], 11.1% (inactive) in assay [7] and 20.1% (inactive) in assay [8]. In addition, the inhibition of aggregation in assay [2] was 5.3% (inactive). Besides, the nuclei count worked out at 104% in assay [2] and 167% in assay [3]. For the same compound, the fluorescence slope in assay [4] was -0.586 (inactive). Moreover, the NADPH fluorescence slope in assay [5] is -2.5e-06 (inactive). The slope in assay [6] is 0.0066 (inactive).
`COC(=O)C1=CN(C)C=C(C(=O)OC)C1c1ccc(O)c(OC)c1`: the cell count in assay [1] worked out at 281. For the same compound, the inhibition in assay [1] was 18.4% (inactive); in assay [3], 7.6% (inactive); in assay [7], 11.2% (inactive); in assay [8], 23.8% (inactive). Besides, in assay [2], the inhibition of aggregation was -27.8% (inactive). In addition, the nuclei count in assay [2] was determined as 23.5%; in assay [3] it was 103%. In addition, the fluorescence slope in assay [4] is -0.39 (inactive). Further, the NADPH fluorescence slope in assay [5] is -4.6e-05 (inactive). In assay [6], the slope is 0.00249 (inactive).
For `Cc1cccc(-n2nnnc2SCc2csc(-c3ccccc3)n2)c1`, in assay [1], the cell count came to 413. The inhibition in assay [1] was 2.9% (inactive); in assay [3], -106% (inactive); in assay [7] it was 9.28% (inactive); in assay [8], 6.25% (inactive). Also, the inhibition of aggregation in assay [2] is -8.3% (inactive). Besides, the figures for the nuclei count in assay [2] and in assay [3] were 125% and 127%, respectively. Further, the fluorescence slope in assay [4] is -0.502 (inactive). In addition, the NADPH fluorescence slope in assay [5] is -3.3e-05 (inactive). For the same compound, in assay [6], the slope was 0.00568 (inactive).
With `COc1ccc(-c2nc(C)c(C(C)=O)n2O)cc1OC`, the cell count in assay [1] was found to be 385. Also, the inhibition was 2.7% (inactive) in assay [1], -127% (inactive) in assay [3], -2.76% (inactive) in assay [7] and 10.1% (inactive) in assay [8]. For the same compound, the inhibition of aggregation in assay [2] was 3.6% (inactive). The nuclei count in assay [2] amounted to 102%; in assay [3], 106%. Besides, the fluorescence slope in assay [4] was -0.355 (inactive). In assay [5], the NADPH fluorescence slope was -2.6e-05 (inactive). For the same compound, the slope in assay [6] is 0.00569 (inactive).
For `CCn1c(SCc2cc(=O)[nH]c3ccccc23)nc2c1c(=O)n(C)c(=O)n2C`, the cell count in assay [1] stood at 350. Moreover, the inhibition in assay [1] is 1% (inactive); in assay [3], -38.3% (inactive); in assay [7] it was 4.21% (inactive); in assay [8] it was 14.7% (inactive). In assay [2], the inhibition of aggregation was -9.3% (inactive). Moreover, the nuclei count in assay [2] amounted to 93.3%; in assay [3], 99.2%. Besides, in assay [4], the fluorescence slope is -0.336 (inactive). In addition, in assay [5], the NADPH fluorescence slope is -3.5e-05 (inactive). In addition, the slope in assay [6] was 0.00504 (inactive).
With `Cc1cc(C)c(NC(=O)CSc2nc3c(c(=O)n2C)SC(C)C3)c(C)c1` (centres undefined), in assay [1], the cell count worked out at 700. The inhibition in assay [1] is 2.9% (inactive); in assay [3] it was -22% (inactive); in assay [7], -19.3% (inactive); in assay [8], -13.4% (inactive). Moreover, the inhibition of aggregation in assay [2] is -5.9% (inactive). In addition, the nuclei count worked out at 102% in assay [2] and 120% in assay [3]. For the same compound, in assay [4], the fluorescence slope was -0.565 (inactive). In addition, the NADPH fluorescence slope in assay [5] is -3.2e-05 (inactive). The slope in assay [6] was 0.00653 (inactive).
As to `CCN(CC)C(=O)Oc1ccc(NC(C)=O)cc1`, the cell count in assay [1] came to 383. Besides, the inhibition in assay [1] is 2.1% (inactive); in assay [3] it was -27.3% (inactive); in assay [7], -1% (inactive); in assay [8], 23% (inactive). Further, in assay [2], the inhibition of aggregation was 1.1% (inactive). Moreover, the nuclei count amounted to 99.8% in assay [2] and 102% in assay [3]. The fluorescence slope in assay [4] is -0.431 (inactive). Also, the NADPH fluorescence slope in assay [5] was -6.8e-05 (inactive). Besides, in assay [6], the slope is 0.00611 (inactive).
As to `Cn1c(=O)[nH]c(=O)c2c1nc(N1CCc3ccccc3C1)n2CCSc1nc2ccccc2s1`, the cell count in assay [1] amounted to 404. The inhibition is 4.7% (inactive) in assay [1], -34.8% (inactive) in assay [3], 19.3% (inactive) in assay [7] and 23% (inactive) in assay [8]. Also, the inhibition of aggregation in assay [2] was 4.4% (inactive). The nuclei count in assay [2] came to 105%; in assay [3], 118%. Also, the fluorescence slope in assay [4] was -0.502 (inactive). Besides, the NADPH fluorescence slope in assay [5] was -4.2e-05 (inactive). In addition, the slope in assay [6] was 0.00385 (inactive).
Turning to `COc1ccc2cc(CN(CCO)C(=O)c3ccc(Br)cc3)c(=O)[nH]c2c1`, in assay [1], the cell count was 333. The inhibition is 5.3% (inactive) in assay [1], -33% (inactive) in assay [3], 11.6% (inactive) in assay [7] and 0.693% (inactive) in assay [8]. Further, the inhibition of aggregation in assay [2] is -21.4% (inactive). Also, the nuclei count in assay [2] is 119%; in assay [3] it was 118%. For the same compound, the fluorescence slope in assay [4] was -0.613 (inactive). The NADPH fluorescence slope in assay [5] was -4.6e-05 (inactive). In addition, in assay [6], the slope was 0.00437 (inactive).
In the case of `CCOc1ccccc1C1CC(=O)Nc2cc3c(cc21)OCO3` (centres undefined), the cell count in assay [1] was 266. Also, the inhibition in assay [1] is 14.4% (inactive); in assay [3], -9.8% (inactive); in assay [7] it was 3.25% (inactive); in assay [8], 40.2% (inactive). Besides, the inhibition of aggregation in assay [2] is -18.8% (inactive). Also, the nuclei count is 86.9% in assay [2] and 98.7% in assay [3]. The fluorescence slope in assay [4] was -0.38 (inactive). In assay [5], the NADPH fluorescence slope is -4.6e-05 (inactive). In addition, in assay [6], the slope is 0.00457 (inactive).
Consider `CCC(=O)N1C(=O)CCN(C(C)=O)c2ccccc21`, for which the cell count in assay [1] is 454. In addition, the inhibition in assay [1] was 11.3% (inactive); in assay [3] it was -39.7% (inactive); in assay [7], 13.1% (inactive); in assay [8], 20.6% (inactive). In assay [2], the inhibition of aggregation was -2.5% (inactive). Moreover, the nuclei count was determined as 109% in assay [2] and 130% in assay [3]. Moreover, the fluorescence slope in assay [4] is -0.381 (inactive). In addition, in assay [5], the NADPH fluorescence slope is 2.5e-05 (inactive). Further, the slope in assay [6] is 0.0091 (inactive).
Turning to `O=C(NCc1ccc2c(c1)OCO2)c1ccc(NS(=O)(=O)c2ccc3c(c2)OCCO3)cc1`, the cell count in assay [1] was found to be 499. In addition, the inhibition in assay [1] is -22.3% (inactive); in assay [3], -0.9% (inactive); in assay [7], 10.8% (inactive); in assay [8], 17.5% (inactive). Moreover, the inhibition of aggregation in assay [2] was 20.4% (inactive). Besides, the nuclei count was 104% in assay [2] and 128% in assay [3]. Moreover, in assay [4], the fluorescence slope is -0.615 (inactive). Moreover, the NADPH fluorescence slope in assay [5] was -2.7e-05 (inactive). Moreover, in assay [6], the slope was 0.00624 (inactive).
